Holding throughout (test): DAPPL (digital affinity profiling via proximity ligation, sequencing); 10 mM Tris-HCl pH 7.5, 50 mM NaCl, 1 mM DTT, 4% glycerol, room temperature, 30 min; GST-TFs on glutathione beads, 16-mer random dsDNA library, 0.1% formaldehyde crosslink after washing; high values mean tight binding
One experiment has as its target T1, FEV (Homo sapiens, UniProt Q99581 1-238).
T1 sequence: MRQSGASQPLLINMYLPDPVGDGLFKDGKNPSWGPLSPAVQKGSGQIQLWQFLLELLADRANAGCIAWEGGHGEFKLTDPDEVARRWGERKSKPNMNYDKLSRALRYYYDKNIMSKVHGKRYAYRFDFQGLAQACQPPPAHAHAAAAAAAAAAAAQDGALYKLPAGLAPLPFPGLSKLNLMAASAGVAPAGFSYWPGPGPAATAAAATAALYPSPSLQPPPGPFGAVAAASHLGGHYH
The note with it: protein: recombinant; tags: N-terminal GST; dsDNA, one strand shown. In a few lines: (§1)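 Human transcription factors were made in yeast as GST fusions, captured on glutathione beads and barcoded with DNA. With a tag-only sample included, the pool was incubated with 200 nmole of a random double-stranded 16-mer DNA library in Tris/NaCl/DTT/glycerol buffer at room temperature for 30 min, then crosslinked with 0.1% formaldehyde after washing, ligated by proximity, amplified and sequenced. For binding signal, each hexamer's read frequency for a factor is divided by its frequency for the tag-only sample.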

For a further experiment, the target named is ETV5 (Homo sapiens, UniProt P41161 1-510). The note with it: protein: recombinant; tags: N-terminal GST; dsDNA, one strand shown. The essentials: as §1
In a further experiment the target is HSF1 (Homo sapiens, UniProt Q00613 1-529). The note with it: protein: recombinant; tags: N-terminal GST; chain copies: 3; dsDNA, one strand shown. In a few lines: as §1
Another experiment addresses T2, SPIC (Homo sapiens, UniProt Q8N5J4 1-248).
T2 sequence: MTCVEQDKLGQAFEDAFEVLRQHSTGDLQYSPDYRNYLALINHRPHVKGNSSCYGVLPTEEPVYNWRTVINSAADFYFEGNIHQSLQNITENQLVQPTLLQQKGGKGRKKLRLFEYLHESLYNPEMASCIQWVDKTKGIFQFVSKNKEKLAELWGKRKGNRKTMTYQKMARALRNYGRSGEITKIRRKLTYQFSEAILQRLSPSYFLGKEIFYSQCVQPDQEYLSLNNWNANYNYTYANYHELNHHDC
As to conditions: protein: recombinant; tags: N-terminal GST; dsDNA, one strand shown. The essentials: as §1

In a further experiment the target is ELF4 (Homo sapiens, UniProt Q99607 1-663). As to conditions: protein: recombinant; tags: N-terminal GST; dsDNA, one strand shown. In a few lines:
as §1

Another experiment has as its target T3, ELK4 (Homo sapiens, UniProt P28324-2 1-405).
T3 sequence: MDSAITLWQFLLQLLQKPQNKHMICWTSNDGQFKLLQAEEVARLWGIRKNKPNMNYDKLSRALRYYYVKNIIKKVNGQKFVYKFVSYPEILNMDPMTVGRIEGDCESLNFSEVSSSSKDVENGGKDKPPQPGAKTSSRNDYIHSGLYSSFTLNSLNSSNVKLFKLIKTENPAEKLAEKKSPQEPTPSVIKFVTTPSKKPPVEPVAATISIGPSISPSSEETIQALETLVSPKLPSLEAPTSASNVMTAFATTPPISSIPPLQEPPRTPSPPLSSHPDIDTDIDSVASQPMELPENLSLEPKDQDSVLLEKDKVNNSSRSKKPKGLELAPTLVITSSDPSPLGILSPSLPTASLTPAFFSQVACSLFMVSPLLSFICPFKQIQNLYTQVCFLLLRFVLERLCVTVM
As to conditions: protein: recombinant; tags: N-terminal GST; dsDNA, one strand shown. In a few lines: as §1

A further experiment deals with T4, ETV2 (Homo sapiens, UniProt O00321 1-342).
T4 sequence: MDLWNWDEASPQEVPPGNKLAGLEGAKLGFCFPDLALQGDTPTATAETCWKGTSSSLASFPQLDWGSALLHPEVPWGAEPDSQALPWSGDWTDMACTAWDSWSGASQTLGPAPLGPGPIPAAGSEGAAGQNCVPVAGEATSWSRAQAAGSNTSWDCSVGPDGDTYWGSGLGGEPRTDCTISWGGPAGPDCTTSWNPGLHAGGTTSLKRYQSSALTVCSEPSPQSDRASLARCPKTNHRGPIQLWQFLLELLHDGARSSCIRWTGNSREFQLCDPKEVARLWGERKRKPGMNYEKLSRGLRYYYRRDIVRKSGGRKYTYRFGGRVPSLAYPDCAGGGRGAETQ
The note with it: protein: recombinant; tags: N-terminal GST; dsDNA, one strand shown. The essentials:
as §1

In the next experiment the target is T5, ELF3 (Homo sapiens, UniProt P78545 1-371).
T5 sequence: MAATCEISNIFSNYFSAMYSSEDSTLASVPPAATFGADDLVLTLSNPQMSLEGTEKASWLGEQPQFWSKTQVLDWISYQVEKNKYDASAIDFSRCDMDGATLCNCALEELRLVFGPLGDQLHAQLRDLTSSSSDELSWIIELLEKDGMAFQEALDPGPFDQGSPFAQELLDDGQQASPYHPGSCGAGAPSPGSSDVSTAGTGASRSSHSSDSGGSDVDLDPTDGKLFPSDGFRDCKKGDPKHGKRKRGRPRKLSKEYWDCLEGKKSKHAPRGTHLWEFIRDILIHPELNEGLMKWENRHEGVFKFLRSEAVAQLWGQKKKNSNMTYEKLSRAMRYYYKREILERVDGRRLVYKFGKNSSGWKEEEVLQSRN
As to conditions: protein: recombinant; tags: N-terminal GST; dsDNA, one strand shown. The essentials:
as §1

The next experiment deals with CRX (Homo sapiens, UniProt O43186 1-299). The note with it: protein: recombinant; tags: N-terminal GST; dsDNA, one strand shown. The essentials:
as §1

The target in the next experiment is ETV1 (Homo sapiens, UniProt P50549 1-477). As to conditions: protein: recombinant; tags: N-terminal GST; dsDNA, one strand shown. In a few lines: as §1
The target in a further experiment is T6, ERF (Homo sapiens, UniProt P50548 1-548).
T6 sequence: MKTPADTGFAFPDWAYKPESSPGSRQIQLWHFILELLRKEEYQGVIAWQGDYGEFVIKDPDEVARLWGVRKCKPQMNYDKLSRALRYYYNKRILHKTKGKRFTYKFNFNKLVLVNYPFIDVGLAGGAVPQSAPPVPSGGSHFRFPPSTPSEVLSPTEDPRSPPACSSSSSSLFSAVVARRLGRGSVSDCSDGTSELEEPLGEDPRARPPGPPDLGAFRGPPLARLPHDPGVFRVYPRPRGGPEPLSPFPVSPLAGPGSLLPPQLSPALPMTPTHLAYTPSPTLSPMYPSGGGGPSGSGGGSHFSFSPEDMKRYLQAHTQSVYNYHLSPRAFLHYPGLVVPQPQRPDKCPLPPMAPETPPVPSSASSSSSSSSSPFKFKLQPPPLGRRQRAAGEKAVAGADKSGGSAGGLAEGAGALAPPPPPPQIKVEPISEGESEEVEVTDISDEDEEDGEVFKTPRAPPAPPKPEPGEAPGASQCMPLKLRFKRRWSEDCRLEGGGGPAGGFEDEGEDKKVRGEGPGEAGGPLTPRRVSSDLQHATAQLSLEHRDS
As to conditions: protein: recombinant; tags: N-terminal GST; dsDNA, one strand shown. In a few lines: as §1

For a further experiment, the target named is T7, ETV3L (Homo sapiens, UniProt Q6ZN32 1-361).
T7 sequence: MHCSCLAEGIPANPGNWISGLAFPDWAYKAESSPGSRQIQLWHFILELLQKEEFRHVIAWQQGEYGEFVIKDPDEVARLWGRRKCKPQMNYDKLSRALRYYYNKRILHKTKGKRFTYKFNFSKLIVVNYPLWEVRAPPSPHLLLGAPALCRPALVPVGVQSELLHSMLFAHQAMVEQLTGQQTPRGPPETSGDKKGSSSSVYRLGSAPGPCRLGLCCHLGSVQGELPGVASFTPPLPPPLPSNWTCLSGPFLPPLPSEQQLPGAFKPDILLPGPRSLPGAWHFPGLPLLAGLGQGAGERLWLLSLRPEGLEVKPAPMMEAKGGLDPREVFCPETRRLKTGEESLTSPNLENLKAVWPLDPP
As to conditions: protein: recombinant; tags: N-terminal GST; dsDNA, one strand shown. The essentials:
as §1

For the next experiment, the target named is T8, ETS2 (Homo sapiens, UniProt P15036 1-469).
T8 sequence: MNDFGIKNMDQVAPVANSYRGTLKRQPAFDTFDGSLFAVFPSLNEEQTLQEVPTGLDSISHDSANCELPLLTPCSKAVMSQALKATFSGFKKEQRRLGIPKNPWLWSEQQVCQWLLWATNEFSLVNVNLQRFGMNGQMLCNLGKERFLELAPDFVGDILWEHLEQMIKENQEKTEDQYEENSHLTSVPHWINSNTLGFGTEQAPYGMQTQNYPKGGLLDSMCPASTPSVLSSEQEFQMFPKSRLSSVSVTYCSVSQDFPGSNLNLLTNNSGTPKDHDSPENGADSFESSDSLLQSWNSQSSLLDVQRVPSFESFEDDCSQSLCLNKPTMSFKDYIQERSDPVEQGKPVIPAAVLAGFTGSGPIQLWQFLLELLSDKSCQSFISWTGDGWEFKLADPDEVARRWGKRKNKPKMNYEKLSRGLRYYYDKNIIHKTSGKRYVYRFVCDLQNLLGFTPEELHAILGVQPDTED
As to conditions: protein: recombinant; tags: N-terminal GST; dsDNA, one strand shown. In a few lines: as §1

The next experiment has as its target T9, SPDEF (Homo sapiens, UniProt O95238 1-335).
T9 sequence: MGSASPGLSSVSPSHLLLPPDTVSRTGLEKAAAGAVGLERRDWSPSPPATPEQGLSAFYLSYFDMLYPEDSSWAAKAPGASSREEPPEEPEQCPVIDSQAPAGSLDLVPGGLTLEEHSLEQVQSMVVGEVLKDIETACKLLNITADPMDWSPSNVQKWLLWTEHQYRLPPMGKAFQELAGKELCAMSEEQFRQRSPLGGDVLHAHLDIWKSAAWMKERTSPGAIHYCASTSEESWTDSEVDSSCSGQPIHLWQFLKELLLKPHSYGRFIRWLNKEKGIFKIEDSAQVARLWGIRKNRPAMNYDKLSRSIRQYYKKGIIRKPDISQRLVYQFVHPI
As to conditions: protein: recombinant; tags: N-terminal GST; dsDNA, one strand shown. In a few lines:
as §1

Another experiment has as its target T10, ETV7 (Homo sapiens, UniProt Q9Y603 1-341).
T10 sequence: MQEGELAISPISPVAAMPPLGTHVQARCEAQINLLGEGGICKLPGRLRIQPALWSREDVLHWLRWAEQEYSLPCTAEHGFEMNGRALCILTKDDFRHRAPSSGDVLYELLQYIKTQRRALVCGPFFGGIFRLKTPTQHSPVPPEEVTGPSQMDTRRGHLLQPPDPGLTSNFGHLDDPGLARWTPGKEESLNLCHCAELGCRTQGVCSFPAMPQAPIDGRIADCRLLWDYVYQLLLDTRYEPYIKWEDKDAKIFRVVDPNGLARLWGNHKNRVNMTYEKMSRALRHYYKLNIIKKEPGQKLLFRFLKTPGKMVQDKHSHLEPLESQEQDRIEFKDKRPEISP
As to conditions: protein: recombinant; tags: N-terminal GST; dsDNA, one strand shown. The essentials: as §1

A further experiment deals with T11, ELF5 (Homo sapiens, UniProt Q9UKW6-2 1-255).
T11 sequence: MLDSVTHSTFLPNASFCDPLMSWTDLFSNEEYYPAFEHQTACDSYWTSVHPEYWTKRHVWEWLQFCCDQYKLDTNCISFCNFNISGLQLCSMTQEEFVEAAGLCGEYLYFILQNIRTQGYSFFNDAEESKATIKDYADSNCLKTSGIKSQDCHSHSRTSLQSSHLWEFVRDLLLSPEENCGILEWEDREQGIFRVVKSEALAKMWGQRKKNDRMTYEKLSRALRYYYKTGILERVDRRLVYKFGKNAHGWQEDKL
As to conditions: protein: recombinant; tags: N-terminal GST; dsDNA, one strand shown. The essentials:
as §1

The target in another experiment is T12, ETV3 (Homo sapiens, UniProt P41162-2 1-143).
T12 sequence: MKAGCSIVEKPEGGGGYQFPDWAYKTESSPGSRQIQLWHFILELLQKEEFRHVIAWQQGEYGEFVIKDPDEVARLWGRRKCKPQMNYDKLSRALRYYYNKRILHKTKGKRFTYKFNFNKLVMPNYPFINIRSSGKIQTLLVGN
The note with it: protein: recombinant; tags: N-terminal GST; dsDNA, one strand shown. The essentials: as §1

The target in a further experiment is ETV6 (Homo sapiens, UniProt P41212 1-452). The note with it: protein: recombinant; tags: N-terminal GST; dsDNA, one strand shown. The essentials: as §1
Sequence of ETV6 (P41212 whole entry): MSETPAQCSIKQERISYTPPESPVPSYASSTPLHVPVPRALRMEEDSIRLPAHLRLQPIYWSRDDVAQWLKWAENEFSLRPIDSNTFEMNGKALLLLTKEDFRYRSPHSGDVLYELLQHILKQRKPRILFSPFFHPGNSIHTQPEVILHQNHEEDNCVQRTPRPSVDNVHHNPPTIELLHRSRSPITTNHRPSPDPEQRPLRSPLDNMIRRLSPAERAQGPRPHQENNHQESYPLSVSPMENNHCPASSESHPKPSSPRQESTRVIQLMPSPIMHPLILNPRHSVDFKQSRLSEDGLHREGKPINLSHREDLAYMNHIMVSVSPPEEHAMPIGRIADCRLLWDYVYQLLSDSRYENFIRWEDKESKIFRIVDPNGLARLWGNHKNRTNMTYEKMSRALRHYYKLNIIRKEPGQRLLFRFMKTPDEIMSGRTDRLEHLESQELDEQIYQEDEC

Sequence of ELF4 (Q99607 whole entry): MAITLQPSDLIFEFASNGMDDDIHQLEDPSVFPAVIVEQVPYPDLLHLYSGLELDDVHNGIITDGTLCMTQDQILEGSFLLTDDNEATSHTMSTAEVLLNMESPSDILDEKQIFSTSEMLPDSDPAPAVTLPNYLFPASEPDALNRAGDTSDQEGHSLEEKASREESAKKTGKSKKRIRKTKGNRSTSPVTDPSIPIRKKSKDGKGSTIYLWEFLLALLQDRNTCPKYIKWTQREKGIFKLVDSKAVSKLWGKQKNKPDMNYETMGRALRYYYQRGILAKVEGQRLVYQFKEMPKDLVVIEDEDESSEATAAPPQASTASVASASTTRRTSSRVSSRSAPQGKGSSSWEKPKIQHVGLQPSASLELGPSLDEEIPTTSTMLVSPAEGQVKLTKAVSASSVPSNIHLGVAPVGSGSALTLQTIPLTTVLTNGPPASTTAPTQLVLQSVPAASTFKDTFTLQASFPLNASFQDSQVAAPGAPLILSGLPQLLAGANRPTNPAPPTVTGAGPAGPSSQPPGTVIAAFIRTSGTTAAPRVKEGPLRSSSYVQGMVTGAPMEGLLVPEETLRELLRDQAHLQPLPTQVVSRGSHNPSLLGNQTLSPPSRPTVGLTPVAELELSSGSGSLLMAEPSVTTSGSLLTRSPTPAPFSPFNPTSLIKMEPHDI
Sequence of CRX (O43186 whole entry): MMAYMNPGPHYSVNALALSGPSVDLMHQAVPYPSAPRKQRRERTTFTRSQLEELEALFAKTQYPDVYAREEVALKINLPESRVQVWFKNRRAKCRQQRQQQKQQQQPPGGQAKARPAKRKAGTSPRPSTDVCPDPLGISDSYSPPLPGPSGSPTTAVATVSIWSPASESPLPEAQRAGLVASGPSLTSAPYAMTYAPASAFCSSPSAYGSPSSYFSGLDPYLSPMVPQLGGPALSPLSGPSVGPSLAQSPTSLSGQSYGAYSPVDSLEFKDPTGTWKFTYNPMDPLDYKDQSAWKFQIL
Sequence of ETV1 (P50549 whole entry): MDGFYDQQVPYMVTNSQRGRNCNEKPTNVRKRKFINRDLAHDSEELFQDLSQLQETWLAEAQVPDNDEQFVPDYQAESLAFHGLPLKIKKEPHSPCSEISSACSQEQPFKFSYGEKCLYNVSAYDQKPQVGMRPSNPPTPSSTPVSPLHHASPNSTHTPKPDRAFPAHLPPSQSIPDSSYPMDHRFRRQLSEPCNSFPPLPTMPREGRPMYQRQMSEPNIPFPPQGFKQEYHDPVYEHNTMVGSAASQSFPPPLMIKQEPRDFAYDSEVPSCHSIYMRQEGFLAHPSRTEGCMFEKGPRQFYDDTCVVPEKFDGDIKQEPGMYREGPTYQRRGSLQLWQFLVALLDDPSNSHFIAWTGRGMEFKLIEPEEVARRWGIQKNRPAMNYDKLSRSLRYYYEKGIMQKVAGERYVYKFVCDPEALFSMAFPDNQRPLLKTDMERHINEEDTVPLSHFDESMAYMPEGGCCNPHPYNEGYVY
Sequence of HSF1 (Q00613 whole entry): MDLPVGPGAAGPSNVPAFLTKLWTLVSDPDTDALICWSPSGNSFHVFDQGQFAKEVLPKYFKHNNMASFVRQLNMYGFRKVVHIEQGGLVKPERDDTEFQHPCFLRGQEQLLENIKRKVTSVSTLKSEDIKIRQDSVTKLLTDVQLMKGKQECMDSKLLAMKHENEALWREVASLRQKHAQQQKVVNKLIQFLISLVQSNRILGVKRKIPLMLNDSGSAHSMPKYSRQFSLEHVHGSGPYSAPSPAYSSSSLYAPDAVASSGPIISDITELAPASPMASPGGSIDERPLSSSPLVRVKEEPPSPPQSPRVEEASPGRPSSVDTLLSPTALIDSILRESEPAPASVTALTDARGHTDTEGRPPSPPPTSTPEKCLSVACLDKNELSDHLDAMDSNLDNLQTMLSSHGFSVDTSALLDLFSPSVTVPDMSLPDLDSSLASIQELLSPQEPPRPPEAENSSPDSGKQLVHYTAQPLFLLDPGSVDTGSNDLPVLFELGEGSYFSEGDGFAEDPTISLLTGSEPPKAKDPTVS
Sequence of ETV5 (P41161 whole entry): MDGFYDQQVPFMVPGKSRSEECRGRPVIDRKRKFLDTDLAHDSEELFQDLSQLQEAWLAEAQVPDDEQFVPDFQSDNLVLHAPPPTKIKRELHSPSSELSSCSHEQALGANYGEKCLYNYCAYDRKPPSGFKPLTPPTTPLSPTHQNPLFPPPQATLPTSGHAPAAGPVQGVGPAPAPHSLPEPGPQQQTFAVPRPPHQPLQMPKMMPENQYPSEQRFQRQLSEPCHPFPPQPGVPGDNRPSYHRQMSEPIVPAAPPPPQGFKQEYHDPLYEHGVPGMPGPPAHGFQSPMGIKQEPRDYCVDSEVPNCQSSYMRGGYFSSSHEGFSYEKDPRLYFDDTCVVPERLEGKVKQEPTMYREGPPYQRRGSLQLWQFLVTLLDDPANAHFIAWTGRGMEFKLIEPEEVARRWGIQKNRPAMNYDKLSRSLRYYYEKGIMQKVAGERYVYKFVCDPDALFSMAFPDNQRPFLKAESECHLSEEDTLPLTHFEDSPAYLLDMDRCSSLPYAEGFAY

Consider ATTCTG, for which the binding signal with FEV is 1.23 fold enrichment (6-mer frequency, TF over GST control); in the experiment with ETV5, 1.29 fold enrichment (6-mer frequency, TF over GST control); with HSF1, 2.18 fold enrichment (6-mer frequency, TF over GST control); in the experiment with SPIC, 1.11 fold enrichment (6-mer frequency, TF over GST control); with ELF4 it was 1.37 fold enrichment (6-mer frequency, TF over GST control); in the experiment with ELK4, 1.38 fold enrichment (6-mer frequency, TF over GST control). Besides, the binding signal with ETV2 was 1.43 fold enrichment (6-mer frequency, TF over GST control); in the experiment with ELF3, 1.08 fold enrichment (6-mer frequency, TF over GST control); with CRX, 1.5 fold enrichment (6-mer frequency, TF over GST control); in the experiment with ETV1, 1.45 fold enrichment (6-mer frequency, TF over GST control); in the experiment with ERF it was 1.38 fold enrichment (6-mer frequency, TF over GST control); with ETV3L it was 1.28 fold enrichment (6-mer frequency, TF over GST control). Further, the binding signal with ETS2 is 1.31 fold enrichment (6-mer frequency, TF over GST control); with SPDEF, 1.27 fold enrichment (6-mer frequency, TF over GST control); with ETV7, 1.23 fold enrichment (6-mer frequency, TF over GST control); with ELF5, 1.21 fold enrichment (6-mer frequency, TF over GST control); in the experiment with ETV3 it was 1.26 fold enrichment (6-mer frequency, TF over GST control); with ETV6, 1.43 fold enrichment (6-mer frequency, TF over GST control).

The record behind these values is PMC7862700, “An all-to-all approach to the identification of sequence-specific readers for epigenetic DNA modifications on cytosine”.
